Source: PubChem
This excerpt belongs to a sample that is enriched for hits.
HIV RNase H inh-1 = inhibitors of HIV-1 reverse transcriptase RNase H; RT-RNase H RNA/DNA duplex cleavage, fluorescence; inhibition, % at 10 µM; actives 1.9% (n = 65,000); AID 565; in the data active = inhibition above about 50%
RmlC RmlD mix = RmlC/RmlD inhibition, mixture screen; actives 0.39% (n = 110,000); AID 1532; inhibition, % at 5.5 µM; RmlC/RmlD coupled enzyme inhibition, 384-well mixture HTS; in the data active = inhibition above about 30%, passing the limit was not always enough; inconclusive = no clear call, values can overlap the other calls
HIV RNase H inh-2 = confirmation of HIV-1 reverse transcriptase RNase H inhibitors | shares compounds with HIV RNase H inh-1 | Recombinant RT RNase H, fluorescent RNA/DNA duplex cleavage | inhibition, % at 10 µM | actives 39% (n = 1,000); in the data active = inhibition above about 48%; inconclusive = no clear call, values can overlap the other calls
Hits are given with their value; - = inactive; ? = inconclusive; . = no result shown.

SMILES | HIV RNase H inh-1 | RmlC RmlD mix | HIV RNase H inh-2
CCSc1nnc(NC(=O)c2csc3c2CCCC3)s1 | 62 | - | ?
O=C1c2ccccc2C(=O)C1c1ccnc2ccccc12 | . | - | .
Cc1ccc(CCP(=O)(O)CN2CCCCC2)cn1 | - | . | .
COc1ccc(/C(O)=C2\C(=O)C(=O)N(c3cc(C)on3)C2c2ccccc2OC)cc1 (stereo not drawn) | - | - | .
Cc1cc(NC(=O)CSc2nc(C(C)C)nc3sc4c(c23)CCCC4)no1 | 70.2 | - | -
COc1ccc(C(=O)Nc2oc(-c3ccccc3)c(-c3ccccc3)c2C#N)cc1OC | 62.3 | - | ?
NC(=O)[C@H]1CC2(CC(c3cccc(NC(=O)COc4ccc(Cl)cc4)c3)=NO2)CN1C(=O)Cc1ccc([N+](=O)[O-])cc1 (stereo partly drawn) | . | - | .
Cc1nc(C)c(C(=O)Nc2nc3c(C)cccc3s2)o1 | 86 | - | 68
CC(C)C(c1nnnn1C1CCCC1)N1c2ccccc2CC1C (stereo not drawn) | 74.2 | - | -
Cc1cc(C)nc(/N=C(\N)Nc2ccc(F)c([N+](=O)[O-])c2)n1 | . | - | .
CC(C(=O)Nc1ccccn1)N1C(=O)C2C3C=CC(C3)C2C1=O (stereo not drawn) | 74 | - | -
CCOC(=O)c1c(N)ssc1=S | 85 | - | ?
Cc1nnc(NC(=O)C2CCCO2)s1 (stereo not drawn) | - | - | .
Cn1cccc1C1NC(=O)c2c(sc3c2CCC(C(C)(C)C)C3)N1 (stereo not drawn) | 60 | - | .
CCCNC(=O)COC(=O)c1ccccc1OCc1ccc(Cl)cc1 | . | - | .
COc1ccc(-n2ncc3c(N4CCN(c5cc(C)ccc5C)CC4)ncnc32)cc1 | 54 | - | -
COc1ccc2cc3cc(C(=O)NCc4ccco4)oc3nc2c1 | . | - | .
Clc1ccc(-c2nnc3sc(-c4ccccn4)nn23)cc1 | - | - | .
COc1cc(C2CC(=O)N3CN(c4ccccc4C)CSC3=C2C#N)cc(OC)c1OC (stereo not drawn) | 66 | - | 83
CCOc1ccc(-c2nc3c(s2)CCc2onc(-c4ccc(OC)cc4)c2-3)cc1 | . | - | .
COc1ccc(S(=O)(=O)Nc2ccc(O)c3ccccc23)cc1 | 92 | - | 57
CN(C)S(=O)(=O)c1ccc(S(=O)(=O)Nc2ccc3c(c2)oc2ccccc23)cc1 | - | - | .
CCO[C@H]1OC(C(=O)Nc2ccccc2)=C[C@@H](C)[C@@H]1CCCO | . | - | .
Clc1ccccc1-c1nn2c(-c3ccncc3)nnc2s1 | 87 | - | 57
CCCOC(=O)c1c(N)sc2c1CCC2 | - | - | .
SMILES | HIV RNase H inh-1 | RmlC RmlD mix | HIV RNase H inh-2
COc1ccc(OC)c2[nH]c(C(=O)O)cc12 | . | - | .
CN(C(=O)c1cnccn1)c1nnc(-c2cccnc2)s1 | - | . | .
COC(=O)c1ccc2c(=O)n(Cc3ccco3)c(SCC(=O)Nc3ccccc3Cl)nc2c1 | 86.5 | - | 67.1
C=CCn1c(SCc2c(Cl)cccc2Cl)nnc1-c1cccnc1 | . | - | .
COc1ccccc1OCCn1c(C(C)O)nc2ccccc21 (stereo not drawn) | 64.9 | - | -
CCc1ccc(NC(=O)CSc2nc3cc(C(=O)OC)ccc3c(=O)n2Cc2ccco2)cc1 | 59 | - | 57
COc1ccc(-c2c(C#N)c(SCC(N)=O)nc3c2CCCC3)cc1 | . | - | .
Cc1ccc2cc(C#N)c(NCCNC(=O)C3CC3)nc2c1C | - | . | .
O=c1ccccn1Cc1c(F)cccc1Cl | . | - | .
CCOc1cc(C=O)ccc1OCCSc1ccc(Cl)cc1 | . | - | .
N=C1/C(=C\c2ccc(OCc3ccccc3)cc2)C(=O)N=C2SC(N3CCCC3)=NN12 | . | - | .
NC(=O)c1c(N)sc2c1CCCCC2 | 73 | - | -
Nc1c(C(=O)N2CCOCC2)sc(=S)n1-c1ccccc1 | 95 | - | 65
Cc1oc(-c2ccc(F)cc2)cc1-c1nn2c(-c3ccco3)nnc2s1 | - | . | .
O=C1N[C@@H](Cc2cn(S(=O)(=O)c3c(F)c(F)c(F)c(F)c3F)c3ccccc23)C(=O)N[C@H]1Cc1ccccc1 | . | - | .
CC(C)C(c1nnnn1C1CCCCC1)N1CCc2ccccc21 (stereo not drawn) | . | - | .
CCOC(=O)c1c(NC(=O)CSc2nnc(Cc3ccccc3)o2)sc(C(C)=O)c1C | . | - | .
C=CCNC(=O)c1onc(CSc2ccccn2)c1C(=O)NCC=C | . | - | .
COC(C[C@H]1O[C@H]1[C@@H](O)[C@@H](C)OCc1ccccc1)OC | . | - | .
On1c(-c2ccccc2)nc2ccc(Cl)cc21 | . | - | .
Cc1nn(Cc2ccc(Cl)cc2)c(C)c1NC(=O)c1cc(-c2ccco2)on1 | - | . | .
O=C(Nc1ncc2c(n1)CC(c1ccco1)CC2=O)c1ccccc1 (stereo not drawn) | - | . | .
COC(=O)c1cc(COc2ccc3oc(C)c(C(=O)OC(C)C)c3c2)c(C)o1 | . | - | .
CCCCNS(=O)(=O)c1ccc(NS(=O)(=O)c2c(C)cc(C)cc2C)cc1 | . | - | .
Cn1nnnc1Sc1nc(-c2cccnc2)nc2ccccc12 | - | . | .
SMILES | HIV RNase H inh-1 | RmlC RmlD mix | HIV RNase H inh-2
CC(C)OCC(O)CN1CCNCC1 (stereo not drawn) | . | - | .
COc1ccc(-c2c(C#N)c(SCC(=O)Nc3ccccc3)nc3c2CCCC3)cc1 | . | - | .
COc1cccc(OC)c1C(=O)OCC(=O)Nc1ccc(OC(F)(F)F)cc1 | . | - | .
Cc1cc(C(=O)N2CCOCC2)n(-c2ccccc2)n1 | - | - | .
CC1(c2nnc(-c3ccncc3)o2)CC(c2ccccc2)=NO1 (stereo not drawn) | . | - | .
O=C(CN(C(=O)CSc1nc2ccccc2o1)c1ccccc1)NC1CCCCC1 | . | - | .
COc1ccc(C(=O)Nc2oc(-c3ccccc3)c(-c3ccccc3)c2C#N)cc1 | . | - | .
Cc1nc(=O)c(-c2ccccc2)c(C)n1CCCCCC(=O)O | . | - | .
O=C(Nc1ccncc1)c1cc(F)cc(F)c1 | . | - | .
Cn1cnnc1SCC(=O)Nc1ccccc1 | - | - | .
CC1CCN(C(=O)CSc2nncn2-c2ccccn2)CC1 | 76 | - | -
COC(=O)c1cnc2ccccc2n1 | . | - | .
Cc1oc(-c2ccc(F)cc2)cc1-c1nn2c(-c3ccoc3C)nnc2s1 | 63 | - | .
CCn1c(=O)cc(SCC(=O)N2CCN(c3ccccc3OC)CC2)c2ccccc21 | 70.8 | - | -
O=C(Nc1ccc2c(c1)OCO2)C1Cc2ccccc2CN1S(=O)(=O)c1cccs1 (stereo not drawn) | - | - | .
C=CCn1c(Cc2c[nH]c3ccccc23)n[nH]c1=S | 54 | - | -
CC(=O)c1cc2c(cc1NC(=O)C1CC1)OCO2 | . | - | .
CCSc1nnc(NC(=O)c2cc3c(s2)CCCC3)s1 | - | - | .
CC[C@H]1CC2CN3CCc4c([nH]c5c([C@H]6C[C@H]7[C@H](CC)CN(C)[C@@H](Cc8c6[nH]c6ccccc86)[C@H]7C(=O)OC)c(OC)ccc45)C(C(=O)OC)(C2)C13 | . | - | .
O=C(c1ccccc1F)N1CCN(S(=O)(=O)c2ccc(S(=O)(=O)N3CCCCC3)cc2)CC1 | 77 | - | 78
N#Cc1c(SCC(=O)Nc2nccs2)nc2c(c1-c1ccco1)CCCC2 | 82 | - | 61
COc1ccc(F)cc1CN1CCN(c2cc(C)nc3c4c(C)cc(C)nc4nn23)CC1 | - | 50 | .
CC1CCN(C(=O)CSc2nnc(-c3ccncc3)n2C)CC1 | . | - | .
CCOC(=O)c1sc(NC(=O)CSc2nnc(Cc3ccccc3)o2)c(C#N)c1C | 90 | . | 54
